# Most compounds without a hit are left out; they make up all but 2.9% or so of the library.
# Pol beta inh: inhibitors of human DNA polymerase beta. Potency, µM (titrated, usually from 114 µM), for inactives: at the top dose activity change, negative = inhibition, usual class: inhibitors. P06746. Pol beta primer extension/strand displacement, fluorescence kinetic. 340,000 tested, 1.3% active; also: potency is read from the fitted curve at half-maximal effect; % is scaled to controls: 0 for no effect and ±100 for the full control effect
#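 Homogeneous kinetic assay of primer extension and strand displacement by 10 nM Pol beta, preincubated 15 min at room temperature with compound before 50 nM substrate (final) was added. Read at 0 and 10 min; four-parameter Hill fit.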
# POLK inh: blocks human DNA polymerase kappa activity; Q9UBT6; purified Pol kappa, fluorescent DNA synthesis assay, 10 min; Potency, µM (highest dose often 107 µM), without a hit: top-dose activity, negative = inhibition, hits mostly inhibitors; 400,000 tested, 0.53% active; AID 588579; also: potency is read from the fitted curve at half-maximal effect; % is scaled to controls: 0 for no effect and ±100 for the full control effect
# Target sequence (Q9UBT6 whole entry, looked up): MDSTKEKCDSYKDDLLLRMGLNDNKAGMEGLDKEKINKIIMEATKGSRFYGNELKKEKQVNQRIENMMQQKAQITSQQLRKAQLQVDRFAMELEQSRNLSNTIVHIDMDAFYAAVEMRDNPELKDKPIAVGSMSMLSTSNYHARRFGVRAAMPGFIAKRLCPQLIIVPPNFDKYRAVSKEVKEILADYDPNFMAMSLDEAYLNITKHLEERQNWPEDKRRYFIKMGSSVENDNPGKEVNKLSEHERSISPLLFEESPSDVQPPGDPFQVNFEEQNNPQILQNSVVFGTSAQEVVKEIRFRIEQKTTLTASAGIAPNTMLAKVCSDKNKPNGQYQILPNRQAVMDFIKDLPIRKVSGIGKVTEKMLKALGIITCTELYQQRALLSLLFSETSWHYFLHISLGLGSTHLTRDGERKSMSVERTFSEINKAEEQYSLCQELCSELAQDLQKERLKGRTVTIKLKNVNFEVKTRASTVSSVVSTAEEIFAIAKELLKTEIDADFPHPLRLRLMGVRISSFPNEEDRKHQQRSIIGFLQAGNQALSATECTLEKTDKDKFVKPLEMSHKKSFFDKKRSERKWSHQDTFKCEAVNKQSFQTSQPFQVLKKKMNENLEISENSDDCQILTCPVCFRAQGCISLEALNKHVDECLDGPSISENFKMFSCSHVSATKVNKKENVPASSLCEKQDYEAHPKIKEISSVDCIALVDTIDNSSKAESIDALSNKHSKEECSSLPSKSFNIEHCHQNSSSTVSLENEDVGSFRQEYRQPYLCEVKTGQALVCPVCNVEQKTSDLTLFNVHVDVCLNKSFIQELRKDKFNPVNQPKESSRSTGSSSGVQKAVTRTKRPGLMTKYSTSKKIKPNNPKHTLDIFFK
#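 First, compounds were pin-transferred onto 10 nM Pol kappa. After 15 min at room temperature, substrate was added to 50 nM final. Fluorescence was then measured kinetically at 0 and 10 min.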
# POLH inh: inhibitors of human DNA polymerase eta | recombinant Pol eta, fluorescent DNA replication assay | 390,000 tested, 1.2% active | Potency, µM (doses to about 114 µM), inactives show at the top dose activity change, negative = inhibition, usual class: inhibitors | AID 588591 | Q9Y253; also: potency is read from the fitted curve at half-maximal effect; % is scaled to controls: 0 for no effect and ±100 for the full control effect
#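 Pol eta (10 nM) was preincubated with compounds for 15 min at room temperature, after which fluorescent replication substrate (50 nM final) was added to start the reaction. Fluorescence was read kinetically at 0 and 10 min.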
# PI5P4K alpha inh: PI5P4K alpha (human) kinase inhibition | 330,000 tested, 1.2% active | PI5P4Kalpha enzyme, ADP-Glo luminescence, 60 min; active compounds read low | P48426 | AID 652105 | max response, %; active = max response of -50% or lower; inconclusive = between -30% and -50%; inactive = -30% or higher; also: value at the top dose of about 77 µM; % is scaled to controls: 0 for no effect and ±100 for the full control effect
#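 ADP-Glo luminescence end-point read after a 60 min room-temperature kinase reaction of PI5P4Kalpha plus substrate, initiated with ATP at 5 microM final. Buffer: 0.038 M HEPES pH 7.4, EGTA, 0.1% CHAPS, 5% DMSO.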
# ALOX12 inh: ALOX12 (human) lipoxygenase inhibition | P18054 | purified 12hLO, xylenol orange hydroperoxide absorbance | Potency, µM (highest dose often 108 µM), without a hit: top-dose activity change, negative = inhibition, most hits filed as inhibitors | 580,000 tested, 1.1% active | AID 1671190; also: potency is read from the fitted curve at half-maximal effect; % is scaled to controls: 0 for no effect and ±100 for the full control effect
#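 Purified human 12hLO (150 nM final) in 25 mM Hepes, 0.01% Triton X-100, pH 7.0 was preincubated 15 min at room temperature with compound. Then 40 uM arachidonic acid was added, 30 min. Hydroperoxide was read by Fe-XO absorbance ratio 573/405 nm.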
# Pol iota inh: inhibitors of human DNA polymerase iota | Q9UNA4 | Pol iota fluorescent replication assay, 10 min | Potency, µM (top dose mostly 115 µM), without a hit: at the highest dose activity, negative = inhibition, hits mostly inhibitors | 390,000 tested, 1% active; also: potency is read from the fitted curve at half-maximal effect
#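 Fluorescent replication assay read twice, at 0 min and 10 min after adding 50 nM (final) substrate. Enzyme (10 nM) and compounds were first incubated 15 min at room temperature; enzyme-free buffer wells were negative controls.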
# Numbers without * were called inactive; u = inconclusive; x = not tested or not shown; ! = not confirmed by another sample; [ ] = remark or other dose. Unless noted, calls follow the shape of the dose curve; as a rule, active = well fitted inhibition curve with a large enough effect; inconclusive = small, poorly fitted or top-dose-only effect, or another doubt; inactive = no such curve, though single readings can be large or run the other way.
SMILES,Pol beta inh,POLK inh,POLH inh,PI5P4K alpha inh,ALOX12 inh,Pol iota inh
O=C(Cn1c(-c2cscn2)nc2ccccc21)Nc1ccc(N2CCCCCC2)cc1,x,x,x,x,-16.0%,x
O=C(Cn1ncc(Cl)c(Cl)c1=O)Nc1ccc2c(c1)OCO2,x,-4.3%,u,-51.6*,187.8%,u
CCCn1c(=S)[nH]c2sc3c(c2c1=O)CCCC3,10.5%,-14.4%,6.6%,-12.7,-12.6%,11.2%
CCc1nnc(NS(=O)(=O)c2ccc(NC(=S)NC(=O)c3ccc(Br)cc3)cc2)s1,3.1%,-14.3%,u,-21.8,5.62µM*,-3.9%
CCOC(=O)c1cccc(NC(=O)c2nc3ccccc3nc2N2CCCC2)c1,x,x,x,x,-18.3%,x
CCc1ccccc1NS(=O)(=O)c1ccc2[nH]cc(C(=O)N3CCCCC3)c(=O)c2c1,22.4µM*,-9.6%,8.8%,x,u,u
O=C(NCc1ccco1)c1cc2nc(-c3ccc4c(c3)OCO4)cc(C(F)(F)F)n2n1,79.4µM*,-29.7%,7.1%,0.3,-8.6%,-4.5%
Cc1nnc(-c2cc(C(=O)Nc3cccnc3)ccn2)n1CCc1ccccc1,x,x,x,x,-1.2%[176 µM],x
O=C(Cn1c2ccccc2c(=O)c2ccccc21)N/N=C/c1ccc(N2CCCC2)c([N+](=O)[O-])c1,8.8%,-28.6%,u,-16.8,-23.3%,31.0%
O=C(Cc1ccccc1)c1ccccc1NC(=O)C(c1ccccc1)c1ccccc1,x,x,x,x,-19.0%,x
CCc1cccc(C)c1NC(=O)c1cccc(N(C)C)c1,20.9%,6.1%,-16.9%,-25.2,22.4µM*,-3.8%
O=C(NCCc1ccccc1Cl)c1ccc(Cn2c(=O)c3cccn3c3cccnc32)cc1,14.1µM*,-19.2%,u,x,u,u
O=C(O)c1cccc(N/N=C/c2cn(-c3ccccc3)nc2-c2cccs2)c1,u,-17.6%,79.4µM*,-17.6,44.7µM*,61.0%
COC(=O)c1c2c(nc3ccccc13)CCC2,u,6.5%,-12.4%,-14.0,0.9%,-0.2%
Cc1[nH]c2ccccc2c1C(=O)CSc1ccc2c(c1)OCCCO2,x,x,x,x,25.1µM*,x
C#CCn1cc(/C=C2\NC(=O)NC2=O)c2ccccc21,35.5µM*,u,u,1.6,u,u
Cc1cc(/C=N/NC(=O)c2ccncc2)c(C)n1-c1ccccc1,9.0%,-17.8%,-4.9%,-1.0,4.2%,11.0%
Cc1ccc(Nc2nc(-c3cnc(N4CCOCC4)nc3C)cc(=O)[nH]2)cc1,x,x,x,x,1.9%,x
CCOc1cc(NC(=O)c2ccc(Cn3cc(Cl)cn3)cc2)ccc1OC(F)F,x,x,x,x,17.6%,x
COc1ccc(C(=O)Oc2ccc3c(c2)O/C(=C\c2ccc(C(C)(C)C)cc2)C3=O)cc1OC,x,x,x,x,7.6%,x
Cc1nc2oc3c(NCc4ccccc4)ncnc3c2c2c1COC(C)(C)C2,7.7%,-6.1%,14.1µM*,-0.1,-17.8%,19.5%
COc1cccc(N2CCN(C(=O)c3ccc4nc[nH]c4c3)CC2)c1,29.2%,-16.4%,89.1µM*,-27.7,450.2%,u
O=C(c1ccc(F)cc1)c1ccc(N2CCCC2)cc1,-26.4%,-1.3%,-18.2%,2.6,31.6µM*,-6.9%
COc1ccc(CCNC(=O)c2cc3c(=O)n4ccccc4nc3n(CCCN3CCOCC3)c2=N)cc1OC,35.5µM*,-15.0%,-23.8%,1.9,-18.5%,u
Oc1ccc2c(c1)OCC1(O)Cc3cc(O)c(O)cc3C21 (configuration not stated),x,31.6µM*!,17.8µM*,-88.4*,u,40.6%
SMILES,Pol beta inh,POLK inh,POLH inh,PI5P4K alpha inh,ALOX12 inh,Pol iota inh
COc1ccc(C2C(C#N)=C(N)Oc3cc(C)n(Cc4ccco4)c(=O)c32)cc1 (configuration not stated),u,31.6µM*,-10.8%,-13.3,u,14.1µM*
CCc1nnc(NS(=O)(=O)c2ccc(NC(=O)c3ccc(Cl)cc3)cc2)s1,u,u,28.8%,-13.5,-10.9%,3.2%
CN(C)CCNC(=O)CCC(=O)O,x,x,x,x,-5.2%,x
O=C(O)c1ccc2c(c1)CC(=O)N2Cc1ccc(F)cc1,x,x,x,x,11.2µM*,x
O=C(/C=C/c1ccc([N+](=O)[O-])cc1)NC1CC2CCC1C2 (configuration not stated),2.2%,-8.6%,-10.3%,-51.8*,10.9%,22.2%
O=C(CSc1nc2ccccc2c(=O)n1CCCN1CCOCC1)c1ccc(F)c(F)c1,x,x,x,x,-63.5%,x
COc1ccc(CC(=O)NC2CCCc3c2[nH]c2c(Cl)cccc32)cc1 (configuration not stated),x,x,x,x,12.3%,x
O=C(N=Nc1c(O)[nH]c2ccc([N+](=O)[O-])cc12)c1ccccc1[N+](=O)[O-],-5.4%,-8.9%,-7.3%,-19.1,-6.1%,17.2%
CS(=O)(=O)N1CC2(CCCN2C2COC2)Cc2ccccc21 (configuration not stated),x,x,x,x,-0.1%[6.33 µM],x
Cc1ccc(C)c(NC(=O)C(C)SCc2nc(-c3ccccc3)oc2C)c1 (configuration not stated),x,x,x,x,43.0%,x
O=C(O)c1ccccc1N/C=C\[N+](=O)[O-],25.1µM*,-18.8%,u,-6.8,-8.7%,u
Cc1cccc(N2C(=O)/C(=C\c3ccc(C(=O)O)cc3)c3ccccc3C2=O)c1,-7.4%,-19.4%,44.7µM*,-2.3,-25.2%,46.4%
CC(C)c1ccc(CCNC(=O)c2cccc3cccnc23)cc1,x,x,x,x,-3.6%,x
COc1ccc(-c2nn(-c3ccccc3)cc2/C=C(\CC(=O)O)c2nc3ccccc3s2)cc1OC,u,u,56.2µM*,-16.5,u,u
CCCCC(CC)CNC(=S)NCc1ccc(C)cc1 (configuration not stated),x,x,x,x,31.6µM*,x
COc1ccc(CN2C(=O)c3ccc(C(=O)O)cc3C2=O)cc1,0.9%,-8.7%,8.7%,-62.8*,u,2.7%
CCn1c2ccccc2c2cc(CN3CCN(Cc4ccccc4C)CC3)ccc21,2.0%,-3.8%,-12.9%,x,-31.2%,7.3%
Cc1ccc2c(=O)cc(C(=O)NCCc3ccc(S(N)(=O)=O)cc3)oc2c1,u,-90.2%,22.4µM*,-78.5*,-13.1%,44.7µM*
O=C(CCl)N1c2ccccc2SCC1c1ccccc1 (configuration not stated),-12.5%,2.4%,u,1.2,20µM*,-2.3%
CCOc1cc(C2CC(=O)N3CN(C4CCCCC4)CSC3=C2C#N)ccc1O (configuration not stated),-16.7%,-29.3%,-12.5%,-60.5*,u,35.5µM*
CCOC(=O)CCCN1CC(O)=C(c2nc(-c3ccc(Cl)cc3)cs2)C1=N,-28.1%,-18.7%,-8.7%,-12.2,-13.1%,105.9%
O=C(Nc1nc2c(Cl)cccc2s1)c1ccc([N+](=O)[O-])o1,3.8%,-13.3%,50.1µM*,-4.9,-2.7%,30.8%
O=C(Nc1ccccc1)c1c2c(nc3ccccc13)CCC2,x,x,x,x,35.5µM*,x
Oc1ccccc1CNc1cnc2ccccc2c1,19.9%,-6.0%,-13.9%,x,u,1.3%
N#CC1=C(N)n2ncnc2NC1c1ccc(Br)cc1 (configuration not stated),x,x,x,x,49.1%,x
CC(C)(C)c1ccc(/C=N/c2sc3c(c2C#N)CCCC3)cc1,x,x,x,x,28.2µM*,x
